Source: PubChem BioAssay
Calls of active or inactive are those of the source. Unless noted, no rule for the calls is given here.

How the values were obtained:
[1] = tested on: Wnt5a (protein binding on small-molecule microarray); experiment: small molecules binding Wnt5a protein – biophysical, small-molecule microarray, 635/667 nm fluorescence, primary screen (AID 1142); conditions: 635 nm fluorescence, higher = more signal;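 also: fluorescence read at 667 nm with signal to noise per printed feature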
[2] = ATP-based viability of Huh7 replicon cells – cell-based, CellTiter-Glo luminescence, basal, 48 h, cytotoxicity control for HCV replication inhibitor project, primary screen (AID 1143); conditions: higher = more signal, called active from +8 up or from −8 down;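 also: Huh7 hepatoma cells carrying a hepatitis C replication reporter with no stimulus; test concentration not given here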
[3] = Pseudomonas biofilm growth suppression – PAO1 strain, BacTiter-Glo luminescence, LB-PBS, primary screen (AID 1144); conditions: P. aeruginosa PAO1 biofilm, 12 h, higher = more signal
[4] = basal CRE-LacZ reporter activity in PC12 – cell-based, unstimulated, primary screen (AID 1145); conditions: no forskolin, luminescence, 4.5 h, higher = more signal, called active from +8 up or from −8 down
[5] = forskolin-driven CRE-LacZ activity in PC12 – cell-based, CRE-LacZ reporter, forskolin-stimulated, primary screen (AID 1146); conditions: luminescence, 4.5 h, higher = more signal, called active from +8 up or from −8 down;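 also: PC12 cells with 6xCRE LacZ reporter stimulated by forskolin 10 µM; beta-galactosidase reporter signal reflecting CREB driven transcription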
[6] = target: Streptavidin (Streptomyces avidinii) (UniProt P22629); experiment: compounds binding control protein streptavidin – biophysical, small-molecule microarray, 635/667 nm fluorescence, artefact control for SMM compound annotation, primary screen (AID 1147); conditions: higher = more signal;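 also: signal reflects streptavidin binding to arrayed compounds as a control protein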
[7] = probe aInhba binding on compound microarray – biochemical, small-molecule microarray, 635/667 nm fluorescence, primary screen (AID 1148); conditions: higher = more signal;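 also: score merges 667nm spot fluorescence with signal-to-noise for antibody binding to printed compounds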
Torsin-1A (Homo sapiens) [8] = target: Torsin-1A (Homo sapiens) (UniProt O14656); experiment: TOR1A wild-type binding on microarray – cell lysate, small-molecule microarray, lysate, 635/667 nm, primary screen (AID 1149); conditions: COS7 hTOR1A-WT lysate, 635 nm fluorescence, higher = more signal
Torsin-1A (Homo sapiens) [9] = target: Torsin-1A (Homo sapiens) (UniProt O14656); experiment: torsin A mutant lysate binding on microarrays – cell lysate, small-molecule microarray, COS7 lysate, 635/667 nm fluorescence, primary screen (AID 1150); conditions: COS7 hTOR1A mutant lysate, 635 nm fluorescence, higher = more signal;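 also: score pools 667 nm emission and signal to noise measuring lysate protein binding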
[10] = tested on: Sonic hedgehog protein (Shh); experiment: Sonic hedgehog microarray binding compounds – biochemical, small-molecule microarray, 635/667 nm fluorescence, primary screen (AID 1151); conditions: 635 nm fluorescence, higher = more signal;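 also: Shh protein binding to compounds spotted on small-molecule microarray slides; score combines spot fluorescence intensity with signal-to-noise across triplicate slides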
[11] = optical density shifts of acrAB sulA E. coli – strain DRC41, OD650, 48 h, E. coli filamentation inducer project, primary screen (AID 1152); conditions: higher = more signal, called active from +8 up or from −8 down;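 also: E. coli MC1000 strain DRC41 lacking acrAB efflux pump and sulA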
[12] = probe aLefty1 binding on compound microarray – biochemical, small-molecule microarray, 635/667 nm fluorescence, primary screen (AID 1153); conditions: higher = more signal;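 also: score merges spot fluorescence with signal-to-noise ratio from the scanned slide images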
[13] = plasmodial surface anion channel blockers, osmotic lysis – cell-based, P. falciparum Indochina, OD700, 1 h, primary screen (AID 1154); conditions: P. falciparum Indochina infected RBC osmotic lysis, higher = more signal, called active from +8 up or from −8 down
[14] = plasmodial surface anion channel blockers, osmotic lysis – cell-based, P. falciparum Indochina, OD700, 2 h, primary screen (AID 1155);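 also: lysis reports solute entry through the parasite surface anion channel PSAC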; conditions: P. falciparum Indochina infected erythrocytes, higher = more signal, called active from +8 up or from −8 down
[15] = changes in parasitized red cell lysis, either direction – P. falciparum Indochina, OD700, 3 h, PSAC antagonist project, primary screen (AID 1156); conditions: P. falciparum-infected erythrocytes, osmotic lysis, higher = more signal, called active from +8 up or from −8 down
[16] = plasmodial surface anion channel blockers, osmotic lysis – cell-based, P. falciparum Indochina, OD700, 18 h, primary screen (AID 1157); conditions: P. falciparum Indochina infected erythrocytes, osmotic lysis OD700, 18 h; higher = more signal, called active from +8 up or from −8 down
[17] = S6 kinase pathway phospho-S6 level changes – cell-based, A549, cytoblot, luminescence, serum-stimulated, primary screen (AID 1158); conditions: 5 h, higher = more signal;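 also: serum-stimulated A549 lung adenocarcinoma cells; signal is phosphorylated S6 detected by cytoblot immunostaining with HRP secondary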
[18] = target: NADPH oxidase 2 (Homo sapiens) (UniProt P04839); experiment: compounds shifting NOX2 Amplex Red fluorescence – cell-based, HEK293-NOX2, PMA-stimulated, NOX inhibitor project, primary screen (AID 1159); conditions: 45 min, higher = more signal, called active from +8 up or from −8 down; also: test concentration not given here
[19] = target: NADPH oxidase 4 (Homo sapiens) (UniProt Q9NPH5); experiment: compounds shifting NOX4 Amplex Red fluorescence – cell-based, HEK293-NOX4, tetracycline-induced, NOX inhibitor project, primary screen (AID 1160); conditions: HEK293-NOX4, Amplex Red H2O2 fluorescence, 45 min; higher = more signal, called active from +8 up or from −8 down
[20] = target: NADPH oxidase 5 (Homo sapiens) (UniProt Q96PH1); experiment: compounds shifting NOX5 Amplex Red fluorescence – cell-based, HEK293-NOX5, NOX inhibitor project, primary screen (AID 1161); conditions: HEK293-NOX5, ionomycin, 45 min, higher = more signal
Sequence of NADPH oxidase 5 (Homo sapiens) (Q96PH1 whole entry, looked up): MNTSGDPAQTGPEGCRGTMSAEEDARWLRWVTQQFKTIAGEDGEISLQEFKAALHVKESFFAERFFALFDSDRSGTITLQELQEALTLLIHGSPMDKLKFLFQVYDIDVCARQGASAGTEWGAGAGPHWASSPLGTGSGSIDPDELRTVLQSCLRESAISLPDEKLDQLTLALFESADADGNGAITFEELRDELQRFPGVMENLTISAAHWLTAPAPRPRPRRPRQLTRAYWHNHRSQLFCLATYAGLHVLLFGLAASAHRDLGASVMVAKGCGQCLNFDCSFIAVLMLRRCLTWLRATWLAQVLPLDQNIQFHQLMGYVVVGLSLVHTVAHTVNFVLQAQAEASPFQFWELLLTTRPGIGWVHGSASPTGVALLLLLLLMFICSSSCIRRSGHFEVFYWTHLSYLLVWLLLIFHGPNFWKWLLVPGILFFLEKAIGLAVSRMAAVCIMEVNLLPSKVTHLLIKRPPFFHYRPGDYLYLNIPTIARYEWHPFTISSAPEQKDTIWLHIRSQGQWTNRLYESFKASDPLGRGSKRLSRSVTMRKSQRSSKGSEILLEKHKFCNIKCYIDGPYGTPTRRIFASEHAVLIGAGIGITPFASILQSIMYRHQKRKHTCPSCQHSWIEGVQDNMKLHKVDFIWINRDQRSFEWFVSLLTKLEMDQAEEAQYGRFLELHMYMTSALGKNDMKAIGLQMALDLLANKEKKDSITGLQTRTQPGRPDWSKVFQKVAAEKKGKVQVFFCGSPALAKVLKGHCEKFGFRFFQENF

Sequence of NADPH oxidase 2 (Homo sapiens) (P04839 whole entry, looked up): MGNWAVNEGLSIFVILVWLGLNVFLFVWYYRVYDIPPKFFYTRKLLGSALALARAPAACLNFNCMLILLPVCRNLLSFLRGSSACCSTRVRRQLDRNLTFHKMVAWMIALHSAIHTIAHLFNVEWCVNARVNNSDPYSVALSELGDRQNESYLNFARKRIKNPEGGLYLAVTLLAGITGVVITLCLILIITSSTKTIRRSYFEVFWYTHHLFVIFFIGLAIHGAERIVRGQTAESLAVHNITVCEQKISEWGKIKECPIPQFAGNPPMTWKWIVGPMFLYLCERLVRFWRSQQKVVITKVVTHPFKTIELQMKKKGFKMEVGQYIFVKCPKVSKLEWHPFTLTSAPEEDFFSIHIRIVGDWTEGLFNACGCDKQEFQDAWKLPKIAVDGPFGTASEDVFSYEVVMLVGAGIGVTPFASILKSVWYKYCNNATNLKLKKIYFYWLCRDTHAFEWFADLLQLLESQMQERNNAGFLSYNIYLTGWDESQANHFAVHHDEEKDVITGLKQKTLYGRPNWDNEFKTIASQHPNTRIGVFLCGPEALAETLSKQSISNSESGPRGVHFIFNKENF
Sequence of NADPH oxidase 4 (Homo sapiens) (Q9NPH5 whole entry, looked up): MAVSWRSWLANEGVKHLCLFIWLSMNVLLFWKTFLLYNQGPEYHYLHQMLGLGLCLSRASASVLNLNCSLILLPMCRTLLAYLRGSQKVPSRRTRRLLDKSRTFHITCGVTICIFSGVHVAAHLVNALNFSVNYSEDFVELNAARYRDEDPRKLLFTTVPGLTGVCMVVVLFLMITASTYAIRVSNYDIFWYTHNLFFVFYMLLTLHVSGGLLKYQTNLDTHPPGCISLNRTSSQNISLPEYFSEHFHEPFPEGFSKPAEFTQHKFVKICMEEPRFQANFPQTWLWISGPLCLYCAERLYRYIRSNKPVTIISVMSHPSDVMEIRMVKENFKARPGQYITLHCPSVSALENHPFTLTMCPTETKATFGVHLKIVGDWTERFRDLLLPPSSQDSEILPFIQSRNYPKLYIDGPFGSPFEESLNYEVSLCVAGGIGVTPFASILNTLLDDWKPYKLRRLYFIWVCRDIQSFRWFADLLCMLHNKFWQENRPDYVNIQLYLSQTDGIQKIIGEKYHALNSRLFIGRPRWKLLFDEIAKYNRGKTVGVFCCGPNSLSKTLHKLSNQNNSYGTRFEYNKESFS
Sequence of Streptavidin (Streptomyces avidinii) (P22629 whole entry, looked up): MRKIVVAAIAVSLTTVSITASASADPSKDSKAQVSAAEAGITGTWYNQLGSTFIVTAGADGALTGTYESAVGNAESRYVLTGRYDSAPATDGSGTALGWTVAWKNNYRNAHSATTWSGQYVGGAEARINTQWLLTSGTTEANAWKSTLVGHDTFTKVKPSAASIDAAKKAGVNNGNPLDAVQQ
Sequence of Torsin-1A (Homo sapiens) (O14656 whole entry, looked up): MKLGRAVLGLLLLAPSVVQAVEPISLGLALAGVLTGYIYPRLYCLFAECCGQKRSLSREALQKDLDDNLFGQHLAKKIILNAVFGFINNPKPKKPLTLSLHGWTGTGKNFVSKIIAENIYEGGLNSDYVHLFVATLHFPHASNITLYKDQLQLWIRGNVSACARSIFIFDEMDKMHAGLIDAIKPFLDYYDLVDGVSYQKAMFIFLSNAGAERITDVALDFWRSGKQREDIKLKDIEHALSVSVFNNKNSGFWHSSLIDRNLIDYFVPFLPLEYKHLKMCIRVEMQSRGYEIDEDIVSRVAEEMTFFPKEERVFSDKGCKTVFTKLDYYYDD

SMILES | composite z-score [1] | z-score [2] | z-score [3] | z-score [4] | z-score [5] | composite z-score [6] | composite z-score [7] | composite z-score (Torsin-1A (Homo sapiens) [8]) | composite z-score (Torsin-1A (Homo sapiens) [9]) | composite z-score [10] | z-score [11] | composite z-score [12] | z-score [13] | z-score [14] | z-score [15] | z-score [16] | z-score [17] | z-score [18] | z-score [19] | z-score [20]
C=C(CCCC)/C(=C/C[C@H](OC(=O)c1ccncc1)c1ccc(CO)o1)c1cc(C(=O)OC)ccc1OC | 0.0136 | -0.441 (inactive) | -0.525 (inactive) | 0.201 (inactive) | 2.68 (inactive) | 0.551 | 0.221 | 0.428 | 0.646 | 1.63 | -0.432 (inactive) | 0.178 | 4.31 (inactive) | 0.756 (inactive) | 2.04 (inactive) | 0.332 (inactive) | -0.247 | -0.582 (inactive) | -0.903 (inactive) | -1.57
COC(=O)C(CC#Cc1ccc2c(c1)[C@]1(C(=O)N2)[C@H](c2ccccc2OCCO)N2[C@H](c3ccccc3)[C@H](c3ccccc3)OC(=O)[C@H]2[C@@H]1C(=O)Nc1nc2ccccc2s1)C(=O)OC | 0.384 | -2.07 (inactive) | -0.827 (inactive) | 1.21 (inactive) | 1.53 (inactive) | 0.762 | 0.0633 | 0.283 | 0.24 | 1.46 | -1.2 (inactive) | 0.361 | 4.68 (inactive) | 1.71 (inactive) | 0.103 (inactive) | 1.77 (inactive) | 0.334 | 1.04 (inactive) | 0.517 (inactive) | 0.545
COCCOC(=O)N1C(=O)[C@@]2(c3cc(C#CCC(C(=O)OC)C(=O)OC)ccc31)[C@H](C(=O)N1CCCCCCC1)[C@H]1C(=O)O[C@H](c3ccccc3)[C@H](c3ccccc3)N1[C@@H]2c1ccc(O)cc1 | 0.735 | -4.08 (inactive) | -0.754 (inactive) | -0.882 (inactive) | -0.807 (inactive) | 1.22 | 1.22 | 1.41 | 1.41 | 1.62 | 0.683 (inactive) | 2.46 | 0.915 (inactive) | 0.444 (inactive) | 0.678 (inactive) | 0.336 (inactive) | -0.0955 | 1.32 (inactive) | -0.378 (inactive) | 1.01
COC(=O)[C@@]1(Cc2ccc(F)cc2)[C@H]2c3cc(C(=O)N4CCCC4)n(Cc4ccccc4)c3C[C@H]2CN1C(=O)c1ccccc1 | 0.379 | -3.69 (inactive) | 0.195 (inactive) | -0.368 (inactive) | 0.339 (inactive) | 1.38 | -0.0413 | 0.0257 | 0.72 | -0.447 | -1.25 (inactive) | 0.216 | 4.64 (inactive) | 0.899 (inactive) | 2.65 (inactive) | 1.26 (inactive) | 0.178 | -0.165 (inactive) | 0.648 (inactive) | -1.48
COc1ccc([Si](C)(C)[C@@H]2[C@@H](CCO)O[C@]3(C(=O)N(Cc4ccc(N5C(=O)c6ccccc6Oc6ccccc65)cc4)c4ccccc43)[C@H]2C)cc1 | -0.355 | -7.17 (inactive) | -0.734 (inactive) | 2.5 (inactive) | 0.286 (inactive) | -0.132 | -0.179 | -1.04 | -0.949 | 0.0769 | -0.572 (inactive) | 0.0496 | 3.28 (inactive) | 1.99 (inactive) | -1.14 (inactive) | 1.26 (inactive) | 0.0148 | 0.0702 (inactive) | 1.63 (inactive) | 2.29
CCCCC(=C=CC[C@H](O)c1cccc(OCCO)c1)C[C@H](O)COCc1ccccc1 | -0.122 | -1.33 (inactive) | -0.295 (inactive) | 3.54 (inactive) | 1.04 (inactive) | 0.206 | -0.101 | 0.139 | 0.0056 | 0.508 | 0.483 (inactive) | -0.0984 | 15.3 (active) | 2.48 (inactive) | 0.658 (inactive) | 1.02 (inactive) | 0.949 | -2.67 (inactive) | -1.29 (inactive) | -2.41
CC(C)NC(=O)[C@@H]1c2ccccc2C(=O)N(Cc2cc(C(F)(F)F)cc(C(F)(F)F)c2)[C@H]1c1ccc(CO)cc1 | 0.133 | 0.0274 (inactive) | 0.71 (inactive) | 0.0279 (inactive) | 0.296 (inactive) | 0.0544 | 0.136 | 0.275 | 0.0913 | 0.646 | -0.464 (inactive) | 0.358 | 1.54 (inactive) | 0.349 (inactive) | -0.113 (inactive) | 0.057 (inactive) | -0.167 | 0.513 (inactive) | 0.349 (inactive) | -0.284
CC1C=C(CCCO)C=C(C(=O)OCCS(C)(=O)=O)C(C(=O)OCCS(C)(=O)=O)=CN1Cc1cccc(OC(F)(F)F)c1 (stereo not given) | 0.0382 | -0.911 (inactive) | -0.846 (inactive) | -0.364 (inactive) | 0.56 (inactive) | 1.28 | 0.288 | 0.887 | 0.893 | -0.0368 | -0.311 (inactive) | 0.304 | 1.81 (inactive) | 0.45 (inactive) | 0.714 (inactive) | 0.283 (inactive) | 0.402 | -1.97 (inactive) | -0.729 (inactive) | -1.67
